Measurements: PubChem BioAssay (EPA / NIEHS)
“And” between values parts separate entries of the source, which are not always exact repeats. Identical values can stand only once. Inconclusive results are not listed. The source made the active and inactive calls. Rule for the calls: active = hit-call score of the fitted dose curve at least 0.9, where 1 is the maximum; inconclusive = response in the unintended direction; inactive = score below 0.9.

What was measured:
[1] = ACEA_ER_AUC_viability: ACEA Biosciences xCELLigence Real-Time Cell Analysis on Estrogen Receptor Agonism for Viability (AID 2283782);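 note: hit means loss of impedance signal meaning reduced cell growth or viability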
Method in brief: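 Read-out: real-time electrical impedance (RT-CES) area under curve, loss of signal taken as reduced viability, normalized to DMSO baseline. T-47D cells, charcoal-stripped serum medium, compounds up to 100 uM final, continuous exposure, 80 h.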

[2] = biological target: chicken Estrogen Receptor (ESR1), ESR1 (gene 396099) (UniProt P06212); assay: ATG_chERa_XSP1: Attagene TRANS-FACTORIAL Multi-Species (XSP1) HepG2 Assay for chicken Estrogen Receptor (ESR1) (AID 2283779)
Chain of chicken Estrogen Receptor (ESR1), ESR1 (gene 396099) (P06212 whole entry, looked up, the tested form may be a part): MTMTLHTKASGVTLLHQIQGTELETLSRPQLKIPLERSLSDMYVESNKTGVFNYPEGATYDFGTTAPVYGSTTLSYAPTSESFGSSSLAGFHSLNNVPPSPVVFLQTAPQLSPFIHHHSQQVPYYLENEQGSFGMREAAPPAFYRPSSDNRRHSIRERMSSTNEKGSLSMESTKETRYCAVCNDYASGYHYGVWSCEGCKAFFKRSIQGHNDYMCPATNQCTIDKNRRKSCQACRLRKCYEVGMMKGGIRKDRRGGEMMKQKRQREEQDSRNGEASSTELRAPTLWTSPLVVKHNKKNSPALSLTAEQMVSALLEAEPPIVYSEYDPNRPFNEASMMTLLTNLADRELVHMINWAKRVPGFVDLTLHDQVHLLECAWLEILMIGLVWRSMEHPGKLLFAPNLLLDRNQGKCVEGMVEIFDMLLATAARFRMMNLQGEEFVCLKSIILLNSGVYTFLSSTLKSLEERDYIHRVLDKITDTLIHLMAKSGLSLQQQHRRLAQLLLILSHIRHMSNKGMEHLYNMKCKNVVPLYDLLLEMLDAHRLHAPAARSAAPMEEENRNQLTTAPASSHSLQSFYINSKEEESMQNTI
Method in brief: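 Read-out: fluorescent reporter mRNA fragments resolved by capillary electrophoresis after RT-PCR and HpaI digestion. Transfected HepG2 cells carried chimeric NR-Gal4 constructs, were dosed 24 h with 3 nM 6-alpha-fluorotestosterone added, and activity was fitted upward relative to DMSO.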

[3] = system: turtle Estrogen Receptor (ESR1), gene 101933533; assay: ATG_trERa_XSP1: Attagene TRANS-FACTORIAL Multi-Species (XSP1) HepG2 Assay for turtle Estrogen Receptor (ESR1) (AID 2283781)
Procedure: ATG_XSP1_multi-species_TRANS is a cell-based, multiplexed assay created by modifying the existing Attagene TRANS-FACTORIAL system to include a panel of nuclear receptors from some or all the following species: human (Homo sapiens), mouse (Mus musculus), frog (Xenopus laevis), zebrafish (Danio rerio), chicken (Gallus gallus), and turtle (Chrysemys picta). The ECOTOX-FACTORIAL format uses HepG2, a human liver cell line, with measurements taken at 24 hours after chemical dosing in a 24-well plate. Xsp1 included 3 nM 6-alpha-fluorotestosterone to partially stimulate the androgen receptor.ATG_trERa_XSP1 is one of 29 assay components measured or calculated from the ATG_XSP1_multi-species_TRANS assay. It is designed to make measurements of mRNA induction, a form of inducible reporter, as detected with fluorescence intensity signals by Reverse transcription polymerase chain reaction (RT-PCR) and Capillary electrophoresis technology.The assay endpoint ATG_trERa_XSP1 was analyzed in the positive analysis fitting direction relative to DMSO as the negative control and baseline of activity. Using a type of inducible reporter, measures of mRNA for gain-of-signal activity can be used to understand the reporter gene at the transcription factor-level as they relate to the gene ER. Furthermore, this assay endpoint can be referred to as a primary readout, because this assay has produced multiple assay endpoints where this one serves a reporter gene function. […]
Human liver HepG2 cells are transiently transfected with multiple reporter transcription units (MRTUs) in 6-well plates using FuGene 6 reagent (Roche; 3 ml FuGene/1 mg DNA). […] A major difference between the CIS and TRANS system is that in CIS activities of endogenous TFs are measured, whereas the TRANS assay evaluates changes in activities of exogenous, chimeric NR-Gal4 proteins. […] The fragments were purified using Qiaquick PCR columns (Qiagen), analyzed on an ABI 3130xL genetic analyzer (Applied Biosystems) with peak positions identified by using a set of X-rhodamine (ROX)-labeled MapMarker1000 molecular weight standards (BioVentures). […]

AR (gene 367) = AR (gene 367) (UniProt P10275); assay: ACEA_AR_antagonist_80hr: ACEA Biosciences xCELLigence Real-Time Cell Analysis on Androgen Receptor Antagonism for Proliferation (AID 2283787);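 note: 22Rv1 human prostate cancer cells with growth followed by electrical impedance; hits lower the impedance growth signal relative to DMSO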
Chain of AR (gene 367) (P10275 whole entry, looked up): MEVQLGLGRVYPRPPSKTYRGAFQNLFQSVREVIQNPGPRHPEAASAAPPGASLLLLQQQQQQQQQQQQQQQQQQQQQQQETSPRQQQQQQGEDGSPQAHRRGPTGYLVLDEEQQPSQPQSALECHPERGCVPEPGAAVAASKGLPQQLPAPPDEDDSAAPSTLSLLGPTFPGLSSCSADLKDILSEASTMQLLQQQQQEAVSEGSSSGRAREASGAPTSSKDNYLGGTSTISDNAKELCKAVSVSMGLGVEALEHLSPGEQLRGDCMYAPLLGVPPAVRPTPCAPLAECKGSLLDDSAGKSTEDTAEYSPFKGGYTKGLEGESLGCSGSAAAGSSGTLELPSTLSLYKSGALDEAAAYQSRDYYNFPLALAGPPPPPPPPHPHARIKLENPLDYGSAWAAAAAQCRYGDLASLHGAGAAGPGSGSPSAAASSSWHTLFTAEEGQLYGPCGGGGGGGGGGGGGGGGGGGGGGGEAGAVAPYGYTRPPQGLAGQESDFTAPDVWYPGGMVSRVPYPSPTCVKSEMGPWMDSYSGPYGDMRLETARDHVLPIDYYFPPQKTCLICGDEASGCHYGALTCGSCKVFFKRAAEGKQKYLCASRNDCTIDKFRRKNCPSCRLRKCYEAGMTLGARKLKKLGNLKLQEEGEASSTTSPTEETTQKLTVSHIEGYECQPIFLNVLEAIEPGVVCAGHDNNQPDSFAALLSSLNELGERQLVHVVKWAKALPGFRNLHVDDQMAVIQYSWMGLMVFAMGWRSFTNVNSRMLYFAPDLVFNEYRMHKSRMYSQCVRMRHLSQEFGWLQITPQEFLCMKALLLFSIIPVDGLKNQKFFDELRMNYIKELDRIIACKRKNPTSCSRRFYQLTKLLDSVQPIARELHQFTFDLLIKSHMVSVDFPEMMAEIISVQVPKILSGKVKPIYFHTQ
Method in brief: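 Measures real-time proliferation of 22Rv1 prostate cancer cells by electrode impedance at 80 hours after dosing. Test articles ran at eight concentrations (1:4 steps, top 100 uM final) in biological duplicate.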

[4] = biological target: Estrogen receptor beta (Homo sapiens) (UniProt Q92731); assay: ATG_hERb_XSP1: Attagene TRANS-FACTORIAL Multi-Species (XSP1) HepG2 Assay for human Estrogen Receptor (ESR2) (AID 2283788)
Chain of Estrogen receptor beta (Homo sapiens) (Q92731 whole entry, looked up, the tested form may be a part): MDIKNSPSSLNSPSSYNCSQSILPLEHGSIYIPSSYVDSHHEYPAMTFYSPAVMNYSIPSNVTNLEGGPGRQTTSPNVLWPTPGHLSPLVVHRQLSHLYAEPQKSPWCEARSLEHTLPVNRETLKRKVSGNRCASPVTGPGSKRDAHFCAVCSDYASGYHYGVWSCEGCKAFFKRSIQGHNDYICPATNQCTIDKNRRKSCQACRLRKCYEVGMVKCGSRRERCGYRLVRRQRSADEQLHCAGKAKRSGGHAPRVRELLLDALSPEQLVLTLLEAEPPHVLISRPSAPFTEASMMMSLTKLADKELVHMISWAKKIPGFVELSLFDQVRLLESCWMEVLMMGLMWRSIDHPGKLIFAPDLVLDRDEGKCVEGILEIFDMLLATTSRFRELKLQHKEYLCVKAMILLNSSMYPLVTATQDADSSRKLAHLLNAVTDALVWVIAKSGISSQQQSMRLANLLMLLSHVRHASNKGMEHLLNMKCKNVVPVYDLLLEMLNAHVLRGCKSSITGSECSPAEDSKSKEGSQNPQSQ
Method in brief: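 Transient MRTU transfection of HepG2; ERβ–GAL4 TRANS format; 24 h dosing; 3 nM 6α-fluorotestosterone co-added; RNA → RT-PCR → 6-FAM primer extension → CE; activity vs DMSO.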

[5] = ATG_M_06_XSP1: Attagene TRANS-FACTORIAL Multi-Species (XSP1) HepG2 Assay for M06 Transcription Factor (Internal Marker) (AID 2283790)
Method in brief: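 This background-control readout tracks M06 reporter mRNA, measured by RT-PCR and capillary electrophoresis. HepG2 cells transiently carrying the GAL4-UAS reporter panel were dosed for 24 h with 3 nM 6-alpha-fluorotestosterone added for partial AR stimulation; increases were scored relative to DMSO.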

[6] = ATG_M_61_XSP1: Attagene TRANS-FACTORIAL Multi-Species (XSP1) HepG2 Assay for M61 Transcription Factor (Internal Marker) (AID 2283797)
Method in brief: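 Background-control readout: reporter transcripts measured by RT-PCR and capillary electrophoresis 24 h after dosing transiently transfected HepG2 multi-reporter cells, with 3 nM 6-alpha-fluorotestosterone present. Fitted in the positive direction relative to DMSO.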

[7] = ATG_M_32_XSP1: Attagene TRANS-FACTORIAL Multi-Species (XSP1) HepG2 Assay for M32 Transcription Factor (Internal Marker) (AID 2283799)
Method in brief: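 Reporter transcripts from the M32 internal-control unit measured by RT-PCR, FAM labelling, HpaI digestion and capillary electrophoresis after 24 h compound exposure of transfected HepG2, 3 nM 6-alpha-fluorotestosterone included; DMSO baseline, positive-direction fit.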

[8] = system: turtle Thyroid Hormone Receptor, alpha (TRa), gene 101949057; assay: ATG_trTRa_XSP1: Attagene TRANS-FACTORIAL Multi-Species (XSP1) HepG2 Assay for turtle Thyroid Hormone Receptor, alpha (TRa) (AID 2283806)
Method in brief: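 After 24 h chemical exposure, reporter transcripts were measured by RT-PCR with fluorescent primer extension, HpaI digestion and capillary electrophoresis. Cells were transiently transfected HepG2 expressing exogenous NR-Gal4 chimeras; medium contained 3 nM 6-alpha-fluorotestosterone; fitted upward relative to DMSO.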

CC(O)C(=O)O (centres undefined)
outcome [1]: inactive

CC#C[C@]1(O)CC[C@H]2[C@@H]3CCC4=CC(=O)CCC4=C3[C@@H](c3ccc(N(C)C)cc3)C[C@@]21C
AC50 [1]: 90.5 µM (active) and 83.7 µM (active) and 82.6 µM (active)

O=[N+]([O-])c1ccc(O)cc1
outcome [1]: inactive

c1ccc2c(c1)Cc1ccccc1-2
outcome [1]: inactive

CC(C)(C)c1cccc(C(C)(C)C)c1O
outcome [1]: inactive

FC(F)(I)C(F)(F)C(F)(F)C(F)(F)C(F)(F)C(F)(F)I
AC50 [1]: 45 µM (active)

CC(C)(C)CC(C)(C)c1ccc(O)c(-n2nc3ccccc3n2)c1
AC50 [1]: 21.6 µM (active)

CC(O)CO (centres undefined)
outcome [1]: inactive

CCCOc1sc(C(=O)N2CCC(c3cc(CN)ccc3F)CC2)c(C)c1Br
AC50 [1]: 5.11 µM (active)

C=C(C)C(=O)OCCC(F)(F)C(F)(F)C(F)(F)C(F)(F)C(F)(F)C(F)(F)F
outcome [1]: inactive

O=C(O)Cc1cc(I)c(Oc2cc(I)c(O)c(I)c2)c(I)c1
outcome [1]: inactive

OCCC(F)(F)C(F)(F)C(F)(F)C(F)(F)C(F)(F)C(F)(F)F
outcome [1]: inactive

CCCCCCCCCCCCCC[N+](C)(C)C
AC50 [1]: 15.9 µM (active) and 6.59 µM (active)

ClC1=C(Cl)C(Cl)(Cl)C(Cl)=C1Cl
AC50 [1]: 71.2 µM (active)

Cc1oc(-c2ccccc2)nc1CCOc1ccc(C[C@H](Nc2ccccc2C(=O)c2ccccc2)C(=O)O)cc1
outcome [2]: inactive | outcome [3]: inactive | AC50 [1]: 78.5 µM (active) | AC50 (AR (gene 367)): 8.01 µM (active) | outcome [4]: inactive | outcome [5]: inactive | outcome [6]: inactive | outcome [7]: inactive | outcome [8]: inactive

Cc1cc(C)c(O)c(C)c1
outcome [1]: inactive
